High-throughput results from PubChem BioAssay.
The list is not random: actives were taken first. Their share in the collection is about 10%.
GPT2 inh = GPT2 alanine aminotransferase inhibition | Q8TD30 | Recombinant GPT2, coupled pyruvate oxidase/HRP Amplex Red fluorescence | Potency, µM (top dose mostly 57.7 µM), actives largely listed as inhibitors | 100,000 tested, 0.25% active; note: nearly all actives have a fitted effect of over 60% in size
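Fluorescence of coupled pyruvate oxidase/HRP/Amplex Red system (50uM Amplex, 30 min, dark) reports pyruvate formed by GPT2. Enzyme reaction: 10ng/uL GPT2, 2mM L-alanine, 250uM a-KG, 30 min room temperature, pH 7.5; 50uM AOA control.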
NPR1 antag = blocks ANP-stimulated signaling of human Npr1 receptor. 76,000 tested, 1.6% active. AID 1347048. Potency, µM (titrated, usually from 46.3 µM), usual class: inhibitors. HEK293 hNpr1 GloSensor cGMP, ANP-stimulated luminescence. P16066; calls by dose curve; note: nearly all actives have a fitted effect of over 60% in size
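HEK293 cells stably expressing human Npr1 and cGMP GloSensor pGS-40F, loaded 2 h with 2% GloSensor reagent, given compound 30 min at room temperature. Luminescence read before and 20 min after 0.1 nM hNppA.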
3T3 cytotox = cytotoxic compounds in NIH 3T3 cells | 94,000 tested, 4.3% active | Potency, µM (top dose mostly 96.7 µM), usual class: inhibitors | NIH 3T3 viability, CellTiter-Glo ATP luminescence, 48-72 h; note: nearly all actives have a fitted effect of over 55% in size
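Cells were seeded at 400 per well, treated with pin-transferred compound, and kept 48 or 72 hr at 37 °C before CellTiter-Glo addition and luminescence imaging of cellular ATP.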
FLuc inh = inhibitors of firefly (Photinus pyralis) luciferase; purified P. pyralis luciferase, luminescence, biochemical; AID 1347043; 76,000 tested, 2.5% active; Potency, µM (titrated, usually from 115 µM), most hits filed as inhibitors; note: nearly all actives have a fitted effect of over 65% in size
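FLuc 10nM, D-luciferin 10uM, ATP 10uM, Mg acetate 10mM, Tris acetate pH 7.5, Tween/BSA; cpd qHTS; enzyme added last; CCD luminescence.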
HEK293 tox = kills HEK 293 cells. Potency, µM (series often up to 115 µM), usual class: inhibitors. 94,000 tested, 6.6% active. HEK 293 viability, ATP luminescence (CellTiter-Glo), 48-72 h. AID 1345083; note: nearly all actives have a fitted effect of over 60% in size
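HEK 293 cells at 250 cells/well were exposed to compounds by pintool transfer for 48 or 72 hr at 37 degree Celsius, 5% CO2. Viability was read as ATP-coupled luminescence with CellTiter-Glo after 10 min at room temperature.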
A number is an active result; i = inactive; ? = inconclusive; nt = no result given. Unless noted, calls come from the whole dose curve; as a rule, active = well fitted curve in the direction sought with a large enough effect; inconclusive = small, poorly fitted or top-dose-only effect, or another doubt; inactive = no such curve, though single readings can be large; an effect the other way counts as inactive or inconclusive.

SMILES	GPT2 inh	NPR1 antag	3T3 cytotox	FLuc inh	HEK293 tox
COc1ccc(-c2[nH]nc3ncc(-c4ccccc4O)nc23)c(C)c1	i	i	?	i	28µM
Cc1ccc(OC2(C(=O)NC(C)c3cn4ncsc4n3)CCNCC2)cc1 (stereo not drawn)	i	i	i	i	i
COc1ccc(-c2cn3c(n2)CO[C@@H](CNS(C)(=O)=O)C3)cc1	i	i	i	56µM	i
O=C(O)C1CC2(CCN(C(=O)c3ccc4c(c3)OCCO4)CC2)CN1 (stereo not drawn)	i	i	i	i	i
O=C(NCc1ccc(OC(F)(F)F)cc1)N1CCCC(Cn2cnc3cccnc32)C1 (stereo not drawn)	i	i	?	i	?
COCCn1c2c(c(=O)n1-c1ccccc1)CCN(C(=O)c1nc3ccccc3[nH]1)C2	i	i	89µM	i	i
COc1ccc(NC(=O)N[C@H]2CO[C@H]3[C@@H]2OC[C@@H]3n2cc(CC3CCCCC3)nn2)cc1	i	i	i	i	i
O=[S+]([O-])(NC1CCN(Cc2cccc(-c3ccc(F)c(F)c3)c2)CC1)c1ccccc1	nt	nt	20µM	nt	28µM
CCCN1CCCC2(Cc3ccccc3CN(C(=O)c3c(C)noc3C)C2)C1 (stereo not drawn)	i	nt	i	nt	i
Cc1nnc(-c2cc(C(=O)NC3CCOCC3)ccn2)n1CCc1ccccc1	i	i	89µM	i	i
CCOC(=O)CNC(=O)c1ccc(CN2C(=O)NC3(CCS(=O)(=O)CC3)C2=O)cc1	i	i	i	i	i
Clc1ccccc1CNC1(Cc2cc(-c3ccccc3)on2)COC1	i	i	?	i	112µM
Clc1ccc(CNC2(Cc3cc(COc4ccccc4)on3)COC2)cc1	?	i	?	i	79.4µM
CN(c1cc(=O)c2ccnc(-c3ccc(F)c(Cl)c3)c2o1)C1CCOCC1	i	i	?	i	i
Cc1nn(-c2ccccc2)c2c1C(C(C)C)N(C1CCCN(C(=O)Cc3ccc(F)cc3)C1)C2=O (stereo not drawn)	nt	nt	?	nt	25.1µM
COc1cccc(CNC(=O)CNC(=O)c2ccc(-c3cccc(C(F)(F)F)c3)cc2)c1	i	nt	i	nt	i
COc1ccc(C(=O)N2CCCN(C)c3ccccc32)c(C)c1	i	i	?	i	44.7µM
Cn1cc(CN2CCCC(CCc3cccc(C(F)(F)F)c3)C2)cn1 (stereo not drawn)	i	i	?	i	?
CNC(=O)c1cc(C)nc2onc(C3CCCN(C(=O)Cc4ccc(F)cc4)C3)c12 (stereo not drawn)	nt	nt	?	nt	i
COc1ccc(-c2cc(N3CCN(C(=O)c4cc(F)ccc4Cl)CC3)n[nH]2)cc1	i	i	?	i	?
C=CCOc1c(OC)ccc2c1CN(CC)C(=O)CCN2CC(O)COc1ccc(OC)cc1 (stereo not drawn)	nt	nt	?	nt	40µM
O=C(c1ccccc1F)N1C[C@@H](COCC2CC2)[C@H](c2ccccn2)C1	i	i	i	i	i
CCOc1ccc(CC(=O)N2CCCN(C)c3ccccc32)cc1	i	i	?	i	89.1µM
CCOCC(=O)N1CCCN(S(C)(=O)=O)c2ccccc21	i	i	i	i	i
C#CCNC(=O)c1nc2cccnc2n(-c2ccccc2OC)c1=O	i	nt	i	nt	i
SMILES	GPT2 inh	NPR1 antag	3T3 cytotox	FLuc inh	HEK293 tox
CC1=C[C@@H](CNCCN(C)C)[C@H](C(C)C)C[C@H]1Cc1nnc(-c2ccc(C)cc2)o1	i	i	35µM	i	35µM
COc1ccc(NC(=O)c2cc(C(C)(C)C)nc3c2cnn3C)cc1	i	nt	?	nt	63µM
c1ccc(Oc2cc3c(cn2)NCCN(CC2CCOCC2)C3)cc1	i	i	i	i	?
CNC(=O)CCn1ncc2cc(OC3CCc4cccc(-c5ccccc5)c43)ccc21 (stereo not drawn)	i	i	?	i	?
COc1cccc(-c2cccc(CN3CCCC3C(=O)NC3CC3)c2)c1 (stereo not drawn)	nt	nt	?	nt	45µM
CCc1nc2c(c(-c3ccc(OC)cc3)n1)CCN(Cc1ccc(OC)cc1)CC2	i	nt	i	nt	i
O=C(NCC1CC1)c1cccc(OC2CN(Cc3ccc(F)cc3Cl)C2)c1	i	?	40µM	i	?
COc1cccc(-c2ccccc2NC(=O)C2CCN(c3nccnc3C)CC2)c1	i	?	22µM	i	?
COc1cccc(CNC(=O)CNC(=O)c2ccc(-c3cnc4ccccc4c3)cc2)c1	i	nt	i	nt	?
COC(=O)c1ccc2c(c1)nc1n2[C@@H](CNCc2ccc3c(c2)OCO3)COC1	i	?	?	i	?
O=C(c1cc(-c2cc(Cl)cc(Cl)c2)c2cccn2n1)N1CCN(c2ncccn2)CC1	i	nt	?	nt	i
COc1ccc2c(c1)nc1n2[C@@H](CNCc2ccc3c(c2)OCO3)COC1	i	?	?	i	56µM
Cc1ccc(-c2noc([C@@H]3C[C@@H](O)CN3C3CCCCC3)n2)cc1F	i	i	i	50µM	i
C=CCn1cc2c3c(cccc31)[C@H](CC(C)C)N[C@H](C(=O)NCc1ccccn1)C2	i	i	?	i	50µM
Cc1ccc(C2=NC3(CCN(C(=O)c4ccccc4Cl)CC3)ON2)cc1	i	?	i	31.6µM	i
FC(F)(F)Oc1ccc(CNC2(Cc3cc(-c4ccccn4)on3)COC2)cc1	i	i	i	i	?
COc1ccccc1-c1cccc(CN2CCC(NC(=O)c3cccc(Cl)c3)CC2)c1	i	nt	?	nt	44.7µM
COc1ccc(-c2cc(-c3ccc(F)cc3)cn3cncc23)cc1	i	i	?	?	100µM
COc1ccc(CN2CC3(CCN(C(=O)Nc4ccccc4)CC3)C2=O)cc1	i	i	i	i	i
O=C(Cc1ccc2c(c1)OCO2)NCc1cccnc1N1CCOCC1	i	i	i	28µM	i
Cc1cccc(OCC(=O)c2ccc3c(c2)N(CC(=O)N(C)Cc2ccccc2)C(=O)CO3)c1	i	i	?	i	22.4µM
Cc1nn(-c2ccccc2)c2c1C(C1CC1)N(C1CCN(C(=O)Cc3ccc(F)cc3)C1)C2=O (stereo not drawn)	nt	nt	?	nt	35.5µM
c1cc(-c2cc(-c3ccncc3)c3cncn3c2)c2[nH]ccc2c1	i	i	40µM	?	100µM
Cc1ccc(NC(=O)N2CC(N(Cc3cccnc3)S(C)(=O)=O)C2)cc1C	i	i	i	i	i
c1ccc(CCCCn2ccnc2-c2cc3n(n2)CCCNC3)cc1	i	i	?	i	i
CN(Cc1ccc(-c2ccccc2)cc1)Cc1ccccn1	i	i	?	50.1µM	50.1µM
